PubChem BioAssay AID485275 (NMMLSC, 2010)
Out of some 330,000 compounds screened, about 1,400 (0.42%) were called active.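 How the source made its calls: active means plate passing quality check with inhibition over a set limit, or well fluorescence over plate mean plus 4 SD; inactive means the rest.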 The list comes from a sample in which actives are over-represented; it also holds similar structures and randomly drawn compounds.

Assay: inhibitors of Candida efflux pumps in yeast, primary screen, S. cerevisiae, Nile Red, multiplex (AID 485275);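 further: Nile Red retained in pooled yeast measured as flow cytometry median fluorescence; 0% = buffer negative control and 100% = Enniatin B positive control; higher means more Nile Red kept so more efflux inhibition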
Conditions: S. cerevisiae Candida pump triplex, at 10 µM, hits give high values

inhibition, active:
Cc1oc2cc3oc(=O)ccc3cc2c1C 2.16%
COc1cccc(NC(=O)CN(C)C(=O)/C=C/c2cc(OC)ccc2OC)c1 15.2%
C[n+]1ccc(/C=C/c2c[nH]c3ccccc23)cc1 2.57%
C=CCC[C@@H](Cc1ccc(F)cc1)C(=O)OC[C@H](Cc1c[nH]c2ccccc12)NC(=O)[C@@H](CC=C)CC(=O)N(CCO)Cc1ccccc1 149%
O=C(Cc1ccccc1)NCC1OCCc2ccccc21 (stereo not given) 0.87%
Cc1cccc(NC(=O)COc2ccccc2C)n1 1.07%
CCOC(=O)c1c(NC(=S)NC(=O)c2ccco2)sc2c1CCCC2 1.02%
O=C(CCCCCn1c(=O)[nH]c2ccccc2c1=O)NCCc1c[nH]c2ccccc12 0.52%
CSCCC(NS(=O)(=O)c1ccc(C)cc1)C(=O)N1CCCC1 (stereo not given) 1.45%
CCOc1ccc(C2/C(=C(/O)c3ccc4c(c3)CC(C)O4)C(=O)C(=O)N2CCCn2ccnc2)cc1 (stereo not given) 4.24%
CCCc1nc(N2CCN(C)CC2)c2sc(=S)n(-c3ccccc3)c2n1 0.75%
Cc1ccc(N=C2NC(=O)/C(=C/C=C/c3ccco3)S2)cc1C 2.76%
COc1ccccc1NC(=O)C1CCCN1S(=O)(=O)c1ccc(Cl)cc1 (stereo not given) 0.94%
O=C(CN1C(=O)C2C3CCC(C3)C2C1=O)Oc1ccc2ccccc2c1 (stereo not given) 5.45%
CSCCC(NC(=O)COc1ccccc1)C(=O)OCCOc1ccc(Br)cc1 (stereo not given) 0.49%
CCCCCCCCCCCCCCCC(=O)OC/C=C(C)/C=C/C=C(C)/C=C/C1=C(C)CCCC1(C)C 1.61%
CC12CCC(C(=O)N(c3cccc(Cl)c3)C1=O)C2(C)C (stereo not given) 10.2%
O=S(=O)(c1ccccc1)N1CCc2ccccc21 0.75%
CC1CCc2c(sc(NC(=O)c3ccc(Cn4cc(Br)cn4)o3)c2C(N)=O)C1 (stereo not given) 0.29%
Cc1ccc2[nH]c3c(=O)n(CC(=O)NCCc4ccc(Cl)cc4)ncc3c2c1 0.66%
O=C(OCc1ccc(-c2ccccc2)cc1)c1cccc(O)c1 20.2%

inhibition, inactive:
O=C(CNC(=O)c1ccccc1)NCC(=O)OCc1ccc(Cl)cc1 0.03%
CC1CCCCC1NC(=O)c1cn(C)c2ccc(S(=O)(=O)N3CCOCC3)cc2c1=O (stereo not given) -0.14%
Cc1nc2sc(C(c3ccco3)N3CCC4(CC3)OCCO4)c(O)n2n1 (stereo not given) -0.06%
CC(C)(C)OC(=O)N1CCC(C(=O)NNC(=O)c2ccc(Cl)cc2Cl)CC1 -0.04%
NC(=O)C1CCN(CC(O)CSc2ccc(F)cc2)CC1 (stereo not given) -0.06%
C=CC[n+]1c(-c2ccc(C)cc2)csc1NNC(=O)Nc1ccccc1 -0.18%
Cc1c(CCOC(=O)c2cc([N+](=O)[O-])ccc2Cl)sc[n+]1CCCCS(=O)(=O)[O-] 0.04%
C/C(=C\c1ccco1)CN1CCC(N2CCC(C(=O)N3CCOCC3)CC2)CC1 -0.13%
CC1(C)Cc2c(cnn2-c2cccc(F)c2)C(NC(=O)c2cc[n+]([O-])cc2)C1 (stereo not given) 0.12%
COC(=O)c1ccc2c(c1)S(=O)(=O)NC(=NCCCN1CCOCC1)S2 0%
CCOCCCn1c(NN)nc2ccccc2c1=O 0.04%
O=C(Nc1nccs1)c1cc(S(=O)(=O)N2CCOCC2)c(Cl)cc1Cl -0.05%
CSCC(NS(=O)(=O)c1ccc(C)cc1)C(=O)O (stereo not given) -0.01%
Cc1noc(C)c1S(=O)(=O)N(C)C[C@H]1Oc2c(NC(=O)Nc3ccc4c(c3)OCO4)cccc2C(=O)N([C@H](C)CO)C[C@@H]1C 0.73%
CCN(CC)CCNC(=O)CCCCCn1c(=O)[nH]c2cc(C(=O)OC)ccc2c1=O -0.02%
Cc1ccc(NC(=O)COC(=O)C2C3CC4OC(=O)C2C4C3)cc1Cl (stereo not given) 0.04%
CC1CC(=NNC(=O)C2COc3ccccc3O2)CC(C)(C)C1 (stereo not given) -0.31%
CCn1c(SCC(=O)NC2CC2)nnc1-c1ccccn1 -0.04%
O=C(CN1C(=O)c2cccnc2Oc2ccc(Cl)cc21)NCCc1ccccc1 -0.23%
O=C(NC1CCCC1)C(=O)c1c[nH]c2ccccc12 -0.55%
CCCCN1C(=O)/C(=C2/Sc3ccc(Cl)cc3N2CC)SC1=S -0.02%
COc1ccc(OC)c(-n2nnnc2SCC(=O)Nc2cc(C)ccc2OC)c1 -0.01%
CC(=O)Nc1ccc(S(=O)(=O)NC(C)C(=O)OCCOc2ccc(F)cc2)cc1 (stereo not given) -0.06%
Cc1cc(C(=O)NC2CC(C)(C)Cc3c2cnn3-c2ccccc2)n[nH]1 (stereo not given) 0.03%
CC[C@]1(C(=O)OC)[C@H]2C(=O)N(Cc3ccccc3)C(=O)[C@H]2[C@H]2CN=C(SCc3ccc(Cl)cc3)N21 0.03%
Cc1cccc(NC(=O)C2CCCN2S(=O)(=O)c2ccc(F)cc2)c1C (stereo not given) -0.01%
Cc1cccc(N2CCN(C(=O)CCS(=O)(=O)c3ccc4c(c3)NC(=O)C(C)S4)CC2)c1C (stereo not given) -0.07%
CCc1ccc(/C=N/NC(=O)c2ccc(OC3CCCC3)cc2)s1 -0.12%
O=C(CSc1nnc(-c2cnccn2)n1Cc1ccco1)c1ccc(Cl)c(Cl)c1 -0.1%
N#C/C(=C/c1ccc(N2CCCCC2)o1)C(=O)NCCc1c[nH]c2ccccc12 -0.28%
Cc1ccc(C(=O)COC(=O)CCN2C(=O)C3C4CCC(C4)C3C2=O)cc1C (stereo not given) -0.13%
O=C(NCc1nnc(SCC(=O)N2CCCCCC2)o1)c1ccc(F)cc1 -0.18%
COC(=O)/C(=C1\Oc2ccc(C(C)(C)C)cc2S1)C(F)(F)F -0.15%
Cc1ccc2[nH]c(=O)c(CN3CCCCC3)c(-c3ccccc3)c2c1 0.13%
CCC1(CC)NC(=O)N(CC(=O)OCC(=O)NC(=O)c2ccccc2)C1=O 0.07%
C=CCC[C@H](Cc1ccc(F)cc1)C(=O)OC[C@H](C)NC(=O)[C@H](CC=C)CC(=O)N(CCO)Cc1ccccc1 -0.16%
Cc1ccc(NC(=O)c2ccc(Cl)nc2)cc1S(=O)(=O)N1CCOCC1 0.15%
C/C(N)=C(/C#N)C(=O)COC(=O)c1cc(-c2ccccc2)nc2ccc(Br)cc12 0.06%
O=C(/C=C/c1ccc([N+](=O)[O-])cc1)NCCSCc1ccco1 0.15%
N#Cc1c(-c2ccccc2)nc(SCc2ccc([N+](=O)[O-])cc2)[nH]c1=O -0.1%
Cc1cccc(CCNC(=O)Cn2ncc3c([nH]c4ccc(C)cc43)c2=O)c1 0.33%
CC(/C=C/c1ccco1)=N/NC(=O)C1COc2ccccc2O1 (stereo not given) 0.12%
CN1C(=O)/C(=C/c2ccco2)SC1=Nc1cccc(C(=O)O)c1 -0.02%
C[C@@H]1NC(=O)c2cc([N+](=O)[O-])cc(F)c2NCCC[C@@H](C(N)=O)NC(=O)[C@H](CC(N)=O)NC1=O -0.03%
COc1ccccc1N=C1SC(C)CN1C(=O)C1CCC1 (stereo not given) 0.03%
COc1ccccc1-c1sc2ccccc2c1-c1ccc(C(C)=O)cc1 -0.1%
COc1ccccc1C1CCN(c2ccc([N+](=O)[O-])cn2)CC1 0.16%
Cc1ccc(-n2c(SCC(=O)Nc3ncc(Cl)cc3Cl)nc3ccccc32)cc1 0.75%
Cc1noc(C)c1COc1ccc2ccc(=O)oc2c1 0.13%
Fc1cnc(N2CCOCC2)nc1NCc1ccccc1 -0.13%
CC(C)N1CCC(N2CCN(Cc3cccnc3)CC2CCO)CC1 (stereo not given) 0.28%
CC1CCN(C(=O)CCNC(=O)c2ccccc2)CC1 -0.28%
Cc1ccccc1NC(=O)CSC(=O)c1ccccc1 -0.08%
Cc1ccc(C(=O)NC(=S)Nc2ccc(N3CCOCC3)cc2)cc1 0%
CC(C)n1c(COc2ccccc2)nc2ccccc21 0.39%
CC(=O)N1c2ccccc2N(Cc2ccc([N+](=O)[O-])cc2)C(=O)C1(C)C 0.1%
CCOC(=O)N1CCN(C(=O)C2CCN(S(C)(=O)=O)CC2)CC1 -0.13%
CCOc1ccc(CCNC(=O)Nc2ccccc2)cc1OCC -0.23%
CCCc1ccc(OCC(O)CN2CCN(C(=O)OCC)CC2)cc1 (stereo not given) 0.15%
O=c1[nH]c2ccccc2n2c(-c3ccccc3)nnc12 0.01%
CC(=O)Nc1ccc(S(=O)(=O)N2CCC(C(=O)NC3CC3)CC2)cc1 -0.06%
O=c1c2ccccc2oc2nc(C3CCCCC3)n(Cc3ccco3)c(=O)c12 -0.05%
COCCCN1C(=O)C(=O)/C(=C(/O)c2ccc3c(c2)CC(C)O3)C1c1cccnc1 (stereo not given) 0.03%
Fc1ccccc1C(c1nnnn1Cc1ccc2c(c1)OCO2)N1CCN(Cc2ccccc2)CC1 (stereo not given) -0.02%
CCn1c(SCC(=O)N/N=C/c2ccccc2OCC(=O)O)nnc1-c1ccc(C(C)(C)C)cc1 0.05%
Cc1ccc(N2CCN(c3ccc(C)cc3)C2c2ccccn2)cc1 0.22%
Cc1cccc(NC(=O)COc2ccc(Br)cc2C)n1 -0.04%
CN(C)c1ccc(/C=N/NC(=O)c2ccc(Cn3cc(Br)cn3)o2)cc1 -0.5%
O=C(NCc1ccncc1)C(=O)NCC1OCCN1S(=O)(=O)c1ccc(Br)cc1 (stereo not given) 0.06%
CC12CCC(C(=O)N(NC(=O)c3ccccc3O)C1=O)C2(C)C (stereo not given) -0.08%
O=C1CCN(CCc2ccccc2)CCN1CCOc1ccccc1 -0.09%
O=C(CC(=O)N/N=C\c1cccc(Cl)c1Cl)NCc1ccccc1 0.27%
CCOC(=O)C1(Cc2cccc(OC)c2)CCCN(C(=O)CCSC)C1 (stereo not given) 0.41%
Cc1ccc(S(=O)(=O)N(Cc2ccc(Cl)cc2)c2ccccc2C(=O)NCc2cccnc2)cc1 0.08%
